# Cav3 T inh: human Cav3.2 channel inhibition, primary screen; Cav3.2-expressing cells, Fluo-4 calcium fluorescence FDSS; active compounds read low; B-score at 10 µM; 100,000 compounds, 4% hits; AID 449739;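 active = single-dose well whose peak fluorescence ratio is a statistical outlier from its plate by either plate-standardised score or position-corrected B-score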
# Target sequence (O95180 whole entry, looked up): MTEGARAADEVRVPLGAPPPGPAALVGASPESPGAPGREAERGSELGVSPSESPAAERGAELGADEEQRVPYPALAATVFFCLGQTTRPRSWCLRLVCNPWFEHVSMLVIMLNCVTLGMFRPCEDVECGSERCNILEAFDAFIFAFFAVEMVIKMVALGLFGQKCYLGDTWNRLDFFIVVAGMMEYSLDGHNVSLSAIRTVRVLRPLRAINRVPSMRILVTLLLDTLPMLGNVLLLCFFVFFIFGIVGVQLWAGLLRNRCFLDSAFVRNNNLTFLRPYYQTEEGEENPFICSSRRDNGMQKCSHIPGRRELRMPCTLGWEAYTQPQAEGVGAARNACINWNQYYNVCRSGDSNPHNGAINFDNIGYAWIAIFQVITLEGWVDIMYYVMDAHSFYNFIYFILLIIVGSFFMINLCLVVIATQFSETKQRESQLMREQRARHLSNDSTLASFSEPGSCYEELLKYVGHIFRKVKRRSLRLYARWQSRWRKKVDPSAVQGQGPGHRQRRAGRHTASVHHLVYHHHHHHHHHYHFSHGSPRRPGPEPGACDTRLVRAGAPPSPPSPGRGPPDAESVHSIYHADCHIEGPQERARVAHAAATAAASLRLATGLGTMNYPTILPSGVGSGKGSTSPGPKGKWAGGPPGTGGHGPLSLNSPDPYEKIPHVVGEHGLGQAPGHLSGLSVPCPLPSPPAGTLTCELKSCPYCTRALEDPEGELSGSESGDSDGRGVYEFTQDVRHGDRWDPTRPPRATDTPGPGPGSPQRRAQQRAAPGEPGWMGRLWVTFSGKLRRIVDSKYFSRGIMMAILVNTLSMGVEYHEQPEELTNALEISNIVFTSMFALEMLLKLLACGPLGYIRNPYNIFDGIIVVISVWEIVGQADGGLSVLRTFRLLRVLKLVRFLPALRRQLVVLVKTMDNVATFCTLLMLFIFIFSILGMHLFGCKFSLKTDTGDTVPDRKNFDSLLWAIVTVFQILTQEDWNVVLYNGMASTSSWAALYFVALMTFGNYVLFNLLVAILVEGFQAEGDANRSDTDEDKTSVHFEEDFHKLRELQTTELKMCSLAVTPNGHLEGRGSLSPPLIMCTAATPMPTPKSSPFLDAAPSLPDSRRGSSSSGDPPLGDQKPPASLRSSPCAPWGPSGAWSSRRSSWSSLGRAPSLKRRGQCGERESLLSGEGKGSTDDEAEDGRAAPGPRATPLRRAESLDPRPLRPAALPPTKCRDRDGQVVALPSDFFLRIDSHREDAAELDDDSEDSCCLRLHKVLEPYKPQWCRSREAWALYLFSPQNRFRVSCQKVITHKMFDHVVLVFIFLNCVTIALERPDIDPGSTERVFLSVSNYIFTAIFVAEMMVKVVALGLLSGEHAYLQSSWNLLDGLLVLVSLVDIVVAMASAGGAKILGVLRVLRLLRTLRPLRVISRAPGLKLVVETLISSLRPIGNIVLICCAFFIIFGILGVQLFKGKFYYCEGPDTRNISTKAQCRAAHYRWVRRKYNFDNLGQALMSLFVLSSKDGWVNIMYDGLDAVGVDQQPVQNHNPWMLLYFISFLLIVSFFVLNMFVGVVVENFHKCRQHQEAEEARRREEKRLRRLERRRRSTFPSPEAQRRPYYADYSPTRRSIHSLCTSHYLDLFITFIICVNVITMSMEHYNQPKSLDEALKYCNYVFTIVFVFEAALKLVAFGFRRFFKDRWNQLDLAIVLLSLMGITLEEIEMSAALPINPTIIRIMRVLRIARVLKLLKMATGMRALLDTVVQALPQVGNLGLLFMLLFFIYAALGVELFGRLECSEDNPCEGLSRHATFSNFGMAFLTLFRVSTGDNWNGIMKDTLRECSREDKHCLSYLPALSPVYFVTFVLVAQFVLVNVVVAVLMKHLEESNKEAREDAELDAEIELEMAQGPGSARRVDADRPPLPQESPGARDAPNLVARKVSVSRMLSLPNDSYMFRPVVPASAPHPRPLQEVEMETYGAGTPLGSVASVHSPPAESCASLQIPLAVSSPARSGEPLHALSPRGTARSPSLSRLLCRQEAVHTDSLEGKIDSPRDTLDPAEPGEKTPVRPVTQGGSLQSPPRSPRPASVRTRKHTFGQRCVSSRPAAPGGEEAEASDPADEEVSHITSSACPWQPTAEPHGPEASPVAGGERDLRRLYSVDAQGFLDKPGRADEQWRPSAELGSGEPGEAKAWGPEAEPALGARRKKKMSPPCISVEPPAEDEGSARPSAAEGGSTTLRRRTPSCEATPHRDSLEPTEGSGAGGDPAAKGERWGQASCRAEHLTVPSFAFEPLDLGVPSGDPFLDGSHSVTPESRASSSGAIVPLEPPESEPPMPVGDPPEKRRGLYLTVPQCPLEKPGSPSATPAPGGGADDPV
# PTK2B oligo ant: Pyk2 (human) oligomerization antagonism. Q14289. Q293 cells, Pyk2 FERM NanoBiT luminescence; active compounds read low. z-score (the deposit names both 25 µM and 10 µM). 99,000 compounds, 0.83% hits. AID 1347419;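 active = Z-score of -3 or lower, scaled per plate to the spread of control and sample wells; inactive = z-score above -3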;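 also: negative z-score means lost luminescence so less FERM oligomerization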
# M1 antag: M1 muscarinic receptor (rat) antagonism; B-score at 10 µM; P08482; AID 628; CHO-M1 cells, Fluo-4 calcium, ACh EC80 antagonist mode; active compounds read low; 64,000 compounds, 3.4% hits;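 active = calcium fluorescence response, raw or row-and-column corrected B-score, differing from the plate sample mean either way at a set confidence level, mostly lower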
# M1 ag: agonists of M1 muscarinic receptor; CHO-M1 cells, Fluo-4 calcium fluorescence, agonist mode; active compounds read high; B-score at 10 µM; 64,000 compounds, 3% hits;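 active = fluorescence rise, raw or as B-score row- and column-corrected plate score, outside the 99.7% band of its plate's samples, either direction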
# M1 antag confirm: confirmation of rat M1 muscarinic receptor antagonists | shares compounds with M1 antag | CHO-M1 cells, Fluo-4 calcium, ACh EC80 antagonism; active compounds read low | calcium response (max-min fluorescence) at 10 µM | 1,700 compounds, 43% hits | AID 677;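 active = calcium response below the same-plate mean of wells given acetylcholine alone at its 80%-effect dose, minus 3 SD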;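 also: raw fluorescence intensity difference in arbitrary instrument units and not normalized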
# mGluR4 antag: mGluR4 (human) activity, M1 antagonist secondary assay; CHO-mGluR4 calcium flux, Fluo-4 fluorescence, glutamate EC80; active compounds read low; fluorescence response (max-min) at 10 µM; shares compounds with M1 antag; 1,700 compounds, 0.9% hits; AID 678;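 active = fluorescence response below the plate's average for near-maximal glutamate wells, less 3 SD of those wells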;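 also: raw unnormalized fluorescence span taken in the window right after glutamate addition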
# * = called active by the depositor; . = no result given. A selection: hits, their analogues and other compounds. The true share with any hit is near 7.1%.
SMILES,Cav3 T inh,PTK2B oligo ant,M1 antag,M1 ag,M1 antag confirm,mGluR4 antag
COc1ccc2oc(=O)c(/C(C)=N/NC(=O)c3ccncc3)cc2c1,.,-0.01,.,.,.,.
CN(C)C(CNc1nnnn1-c1ccccc1)c1ccco1 (centres undefined),-0.23,0.49,-0.79*,-0.64,477,221
CC(C)OCC(O)CN1CCNCC1 (centres undefined),-0.55,0.14,.,.,.,.
COc1ccc(CCNC(=O)c2cnc3n(c2=O)CCS3)cc1OC,0.091,1.1,-1.1,-0.15,.,.
Cc1ccc2cc3cc(C(=O)NCCCN4CCc5ccccc5C4)oc3nc2c1,0.065,1.1,-3.4*,-0.13,518,235
CCCCCC(=O)Nc1ccc(N2CCN(CC)CC2)c(Cl)c1,0.92,-0.72,-11*,0.38,46*,259
Cc1cccc(OCc2nc3c4c(ncn3n2)-c2ccccc2CC42CCCC2)c1,.,0.66,.,.,.,.
Cc1cccn2c(=O)c3cc(C(=O)NCc4cccnc4)c(=N)n(C(C)C)c3nc12,0.52,-0.32,-2.5*,-1.2,579,259
CCN(CCCNC(=O)c1c(C)cc(=O)oc1C)c1ccccc1,0.015,0.3,-3.9*,0.53,530,246
CC(C)C(=O)NC(=S)Nc1ccc(S(=O)(=O)NC(C)(C)C)cc1,-1.1,0.84,.,.,.,.
CCOC(=O)C1=C(C)N(CCCC(=O)O)C(=O)NC1c1ccc2ccccc2c1 (centres undefined),0.19,.,.,.,.,.
Cc1cc(-c2cc(-c3ccccc3)on2)nc(NCC2CC2)n1,2.2,.,.,.,.,.
CC(C)OC(=O)NCCOC(=O)Nc1cccc(Cl)c1,-0.77,0.15,-0.0043,0.054,.,.
COC(=O)c1ccc(NC(=O)CN2C(=O)CNC2=O)cc1,-0.34,-0.49,.,.,.,.
Cc1cc(N2CCN(c3nc(N4CCOCC4)nc4ccccc34)CC2)c2ccccc2n1,.,.,-7.1*,0.28,24*,239
O=C1CC(c2ccc3c(c2)OCO3)c2cc3c(cc2N1)OCO3 (centres undefined),-0.0047,-0.4,1.5,0,.,.
O=C(c1ccc(=O)oc1)N1CCN(C(c2ccccc2)c2ccccc2)CC1,0.11,0.42,-2.7*,0.42,319*,236
CCOC(=O)Nc1ccc2c(c1)Sc1ccccc1N2C(=O)CCN1CCOCC1,.,0.07,-3.5*,1.4,317*,257
CCNC(=O)Cc1ccc(NS(=O)(=O)c2ccc(F)cc2)cc1,0.022,0.32,0.15,-0.29,.,.
O=C(NCCN1CCN(c2ccccc2F)CC1)C1c2ccccc2C(=O)N2CCc3ccccc3C12 (centres undefined),-4.2,-0.74,.,.,.,.
CCC(=O)Nc1cc(C(F)(F)F)ccc1N1CCOCC1,0.00077,0.31,2,0.5,.,.
COc1cccc(C(CC(=O)Nc2cccc3ccccc23)NC(=O)c2ccccc2)c1 (centres undefined),-1.3,0.68,.,.,.,.
CCn1c(SCC(=O)Nc2c(C)n(C)n(-c3ccccc3)c2=O)nnc1-c1cccc(C)c1,0.082,2.8,-1.9*,2.5,575,196
CC(NC(=O)CSc1ncnc2nc[nH]c12)c1ccccc1 (centres undefined),-1.3,0.26,-3.8*,0.39,667,259
COC(=O)C1N[C@@H]([C@@H](NC(=O)COc2ccccc2)C(=O)NCc2ccsc2)SC1(C)C (some centres undefined),0.67,.,.,.,.,.
SMILES,Cav3 T inh,PTK2B oligo ant,M1 antag,M1 ag,M1 antag confirm,mGluR4 antag
O=c1c2c3c(sc2nc2n1CCCC2)CCCCC3,1.2,0.57,.,.,.,.
O=C(NCC1CCCO1)c1ccc(N2CCCCC2)nc1 (centres undefined),-0.6,0.18,1.4,1,.,.
COc1ccc(S(=O)(=O)N2CC3CCCN3c3ccc(C(F)(F)F)cc32)cc1 (centres undefined),-0.22,-2.5,.,.,.,.
C=CCc1ccccc1OCC(O)CN(C(C)C)C(C)C (centres undefined),-1,0.06,-2*,0.038,382*,230
COc1cc2c(cc1OC)C(C(=O)N1CCN(c3ccccn3)CC1)C(c1cccs1)N(C)C2=O (centres undefined),.,-0.24,-2.1*,0.51,604,239
COC(=O)CSc1nc2sc3c(c2c(=O)n1C1CCCCC1)CCN(C)C3,.,.,-2.7*,-2.7*,486*,261
O=C(NCCN1CCCCC1)Nc1ccc(F)c(Cl)c1,-0.13,0.07,-2.8*,0.23,569,216
CCOc1ccc(Nc2nc(Cc3nnc(SCC(=O)N(CC)CC)n3C)cs2)cc1,0.86,-0.49,.,.,.,.
CCN1CCN(c2cc(C)c3cc(NC(=O)c4cncc(Br)c4)ccc3n2)CC1,.,-0.35,-5*,-0.071,250*,228
C=CCn1c(N)c(C(=O)Nc2cccc(C)c2)c2nc3ccccc3nc21,-0.074,-1.4,.,.,.,.
CC(C(=O)c1ccccc1)n1cnc2ccccc2c1=O (centres undefined),0.15,-0.15,-10*,-0.26,608,209
COc1ccccc1OCC(O)Cn1c(=N)n(CCN2CCCCC2)c2ccccc21 (centres undefined),-3.1,1.2,-1.6*,-0.08,395,181
Cc1ccc(S(=O)(=O)c2cc3c(=O)n4cccc(C)c4nc3n(Cc3ccco3)c2=N)cc1C,.,.,0.62,0.76,.,.
COc1ccccc1NS(=O)(=O)c1ccc(NC(=O)c2nc3nc(C)cc(C(F)F)n3n2)cc1,-0.18,0.94,.,.,.,.
CC(=O)c1cccc(NC2c3ccccc3C(=O)N2Cc2ccc3c(c2)OCO3)c1 (centres undefined),-0.14,.,-3*,2.6,502,190
CCOC(=O)Cn1c(=O)oc2cc(S(=O)(=O)N3CCc4ccccc43)ccc21,.,.,-3.7*,-2.3,533,230
COCCNC(=O)C(c1cccs1)N(C(=O)Cn1nnc2ccccc21)c1cccc(C)c1 (centres undefined),1.7,0.8,-18*,-0.47,679,234
O=C(CSc1nc(-c2ccc(F)cc2)cs1)N1CCN(C(=O)c2ccco2)CC1,-1.2,-0.2,-0.14,0.35,.,.
CCN(CC)c1ccc(C2C(C(=O)OC)=C(C)NC(C)=C2C(=O)OC)cc1,-0.27,-1.2,-2.7*,-0.19,209*,249
CCOC(=O)c1cc2c(c(CSc3nc4ccccc4c(=O)n3Cc3ccco3)c1)OCOC2,0.1,-0.67,-0.37,2.9,.,.
CCOc1ccc2c(c1)c1nnc(SCC(=O)N3CCC(C)CC3)nc1n2C,1.6,0.6,-4.6*,1,333*,231
COC(=O)c1cnc(SC)nc1C,.,0.28,.,.,.,.
Cc1nn(Cc2ccccc2Cl)c2sc(C(=O)NCCCn3ccnc3)cc12,0.89,-0.78,-7.9*,-1.3,287*,186
CCn1c(CSc2nc3ccccc3s2)nnc1SCC(=O)c1ccc(O)c(O)c1,-1.2,0.6,.,.,.,.
O=C(CCSCc1ccccc1Cl)N1CCN(c2cccc(Cl)c2)CC1,-4.2,-0.19,.,.,.,.
COCCNc1nc(-c2cc(-c3ccc(Cl)cc3)on2)cc(C(C)C)n1,0.68,.,.,.,.,.
CC1=C(C(=O)OCC2CCCO2)C(c2ccc(C)o2)C2=C(CC(c3ccc(F)cc3)CC2=O)N1 (centres undefined),-2.6,0.44,-0.5,-0.22,.,.
COc1ccc(CNC(=O)NCc2ccc(OC)c(OC)c2)cc1OC,0.21,1.1,-2.4*,-1.4,524,206
c1ccc(-c2oc3ncnc(NCCCn4ccnc4)c3c2-c2ccccc2)cc1,-1.3,-2.7,-3.9*,0.037,435,145*

# High-throughput results deposited in PubChem by several laboratories.
